# Reference: PubChem BioAssay (NCATS)
# Results filed as inconclusive are left out. Entries that show only a call come without a potency. A number with no mark means an inactive call. Calls of active or inactive are those of the source. The call rests on the fitted dose curve; in most records, active means well fitted inhibition curve with a large enough effect; inconclusive means small, poorly fitted or top-dose-only effect; inactive means no such curve, though single readings can be large or run the other way.
# Experiment: Primary qHTS for inhibitors of nuclear receptor binding SET domain protein 2 (NSD2) in an RCH-ACV wild type WT cells (2C) (AID 1645877); further: nearly all actives have a fitted effect of over 70% in size
# Conditions: RCH-ACV (leukaemia line) NSD2 WT (2C) viability, CellTiter-Glo, 72 h; series mostly up to 44.9 µM
Structure (SMILES),Potency,"activity change, negative = cell killing"
C/C=C(\C)C(=O)OC[C@H]1O[C@H](O[C@H]2O[C@H](CO)[C@@H](O)[C@H](O)[C@H]2O[C@@H]2O[C@H](CO)[C@@H](O)[C@H](O)[C@H]2O)[C@H](O[C@@H]2O[C@H](CO)[C@@H](O)[C@H](O)[C@H]2O)[C@@H](O)[C@@H]1O,inactive,–
Fc1cccc(CN(C2=NCCN2)c2c(Cl)cccc2Cl)c1,inactive,–
C=C1CC[C@H]2[C@@](C)(CCC(OC3OC(CO)C(O)C(O)C3O)[C@@]2(C)CO)C1C(=O)CC1=CCOC1=O (some centres not stated),inactive,–
C/C=C/C=C/C=C/C(=O)OC1C=C2C(O)OC(=O)[C@]2(O)[C@@]2(C)CCCC(C)(C)[C@H]12 (some centres not stated),inactive,–
C[C@@H]1C[C@@H](O)[C@@]23CO[C@]2(CO)CCC[C@@H]3[C@@]12C[C@@H](c1ccoc1)OC2=O,inactive,–
CC(C)C1C(OC(=O)/C=C/c2ccccc2)CC2(C)OC2CCC2(C)OC2C1O (configuration not stated),inactive,–
CC1(C)[C@H]2C[C@H](C/C=C\CCCC(=O)O)[C@@H](NC(=O)c3csc4ccc(O)cc34)[C@@H]1C2,inactive,–
CCC/C=C1\OC(=O)C2=C1CCC(O)C2O (configuration not stated),inactive,–
C=C1C(O)C(OC(=O)c2ccccc2)C2C(C)(C(=O)O)CCCC2(C)C1CC/C(C)=C\CO (configuration not stated),inactive,–
CC1CCC2(NC1)OC1C(O)C3C4CCC5CC(O[C@@H]6O[C@H](CO)[C@@H](O)[C@H](O)[C@H]6O[C@@H]6O[C@@H](C)[C@H](O)[C@@H](O)[C@H]6O)CCC5(C)C4CCC3(C)C1C2C (some centres not stated),inactive,–
CCC(C)/C=C(C)/C=C/C1=CC2=C(Cl)C(=O)C(C)(OC(C)=O)C(=O)C2=CN1C(CCC(=O)O)C(=O)O (configuration not stated),inactive,–
CC(=O)c1c(C)cccc1O[C@@H]1O[C@H](CO)[C@@H](O)[C@H](O)[C@H]1O,inactive,–
C=C[C@H]1[C@H](O[C@@H]2O[C@H](CO)[C@@H](O)[C@H](O)[C@H]2O)OC=C2C(=O)N3Cc4c([nH]c5ccccc5c4=O)[C@@H]3C[C@H]21,inactive,–
C[C@@H]1O[C@@H](O[C@H]2[C@H](OC(=O)[C@]34CCC(C)(C)C[C@H]3C3=CCC5[C@@]6(C)C[C@@H](O)[C@@H](O)[C@@](C)(CO)C6[C@H](O)C[C@@]5(C)[C@]3(C)CC4)OC[C@H](O)[C@@H]2O)[C@H](O)[C@H](O)[C@H]1O[C@@H]1OC[C@@H](O)[C@H](O[C@H]2O[C@H](C)[C@@H](O)[C@H](O)[C@@H]2O)[C@H]1O (some centres not stated),–,-1.27% [at 9.23 µM]
CC1(C)COC(=O)[C@@H]1O[C@@H]1O[C@H](CO)[C@@H](O)[C@H](O)[C@H]1O,inactive,–
Nc1nc2c(nc(Sc3ccc(Cl)cc3)n2[C@@H]2O[C@@H]3COP(=O)(O)O[C@H]3[C@H]2O)c(=O)[nH]1,inactive,–
O=C(O)CC(CCc1ccccc1)OC1OC(CO)C(O)C(O)C1O (configuration not stated),inactive,–
